Data taken from PubChem BioAssay AID794 (The Scripps Research Institute Molecular Screening Center, 2007).
The other results are listed elsewhere or left out. Unmarked numbers belong to inactive results. Activity calls are given as the source filed them. Cut-off read from the data, not from the text of the source: active = inhibition above about 19%; inactive = the rest.

Molecular target: Focal adhesion kinase 1 (Homo sapiens) (UniProt Q05397)
Assay: human PTK2 activity blockers, single-point recheck – biochemical, confirmation (AID 794)
Details: FAK kinase biochemical inhibition assay; at 7 µM; hits give high values

Focal adhesion kinase 1 (Homo sapiens), sequence (Q05397 whole entry, looked up): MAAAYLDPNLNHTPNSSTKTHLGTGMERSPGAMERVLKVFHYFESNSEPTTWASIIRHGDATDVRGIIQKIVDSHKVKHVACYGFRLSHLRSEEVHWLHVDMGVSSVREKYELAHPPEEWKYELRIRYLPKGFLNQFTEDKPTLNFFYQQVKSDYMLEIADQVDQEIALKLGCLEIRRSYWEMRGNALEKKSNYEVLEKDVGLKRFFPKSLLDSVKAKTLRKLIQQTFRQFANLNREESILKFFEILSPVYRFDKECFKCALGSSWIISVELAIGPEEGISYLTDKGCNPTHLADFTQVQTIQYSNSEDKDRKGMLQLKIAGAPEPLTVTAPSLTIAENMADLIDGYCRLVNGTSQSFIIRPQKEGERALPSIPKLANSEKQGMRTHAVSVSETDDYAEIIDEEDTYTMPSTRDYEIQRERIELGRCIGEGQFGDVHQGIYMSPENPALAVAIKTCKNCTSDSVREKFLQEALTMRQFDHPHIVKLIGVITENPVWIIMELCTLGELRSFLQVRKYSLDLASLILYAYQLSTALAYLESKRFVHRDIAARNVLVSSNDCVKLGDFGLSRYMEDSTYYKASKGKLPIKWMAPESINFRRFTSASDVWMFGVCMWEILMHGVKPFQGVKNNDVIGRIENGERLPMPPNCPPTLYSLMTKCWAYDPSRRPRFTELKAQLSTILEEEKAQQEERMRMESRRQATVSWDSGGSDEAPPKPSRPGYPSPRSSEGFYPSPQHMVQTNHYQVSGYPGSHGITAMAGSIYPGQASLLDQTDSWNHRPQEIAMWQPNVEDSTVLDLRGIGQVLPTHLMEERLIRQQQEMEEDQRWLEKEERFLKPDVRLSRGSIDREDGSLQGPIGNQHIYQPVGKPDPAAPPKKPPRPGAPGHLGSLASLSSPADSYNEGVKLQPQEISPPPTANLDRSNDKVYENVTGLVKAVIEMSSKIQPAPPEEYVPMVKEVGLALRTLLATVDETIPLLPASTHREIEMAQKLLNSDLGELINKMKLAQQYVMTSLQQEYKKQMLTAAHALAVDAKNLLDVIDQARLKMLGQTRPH

SMILES	inhibition
Oc1ccccc1/C=N/n1c(-c2cccs2)n[nH]c1=S	8.74%
Cc1ccc(-n2nc3ccc(NC(=O)/C=C/c4ccco4)cc3n2)cc1C	5.82%
O=[N+]([O-])c1ccc(C=Nc2ccc(Cl)cc2Cl)s1	2.19%
COc1cc(N=Cc2c(O)[nH]c3ccccc23)cc(OC)c1OC	56.3% (active)
CCCOc1ccc(NC(=O)C2CCCNC2=O)cc1 (configuration not stated)	-2.48%
Nc1c(-c2ccc(F)cc2)cnc2ncnn12	-3.73%
Cn1cccc1C(=O)Nc1nccs1	7.79%
CCN(CC)S(=O)(=O)c1cc([N+](=O)[O-])ccc1NNC(=O)Nc1ccccc1	19.2% (active)
CCc1ccccc1NC(=O)CSc1nnc([C@@H](NC(=O)OC(C)(C)C)C(C)CC)o1 (some centres not stated)	-1.72%
Clc1ccccc1CSc1nnc(-c2ccco2)c(-c2ccco2)n1	8.81%
Cc1ccc(-c2nn(C(C)(C)C)c3ncnc(N)c23)cc1	15.6%
COCCn1c(C)cc(C(=O)CSc2ncnc3sc4c(c23)CCC4)c1C	4.05%
Cc1cc(NC(=O)c2cnn3cccnc23)n(-c2ccccc2)n1	13.6%
COC(=O)c1c(NC(=O)CSc2nncs2)sc2c1CCCCC2	10.8%
CC(=O)c1ccc(Cc2ncc(C(F)(F)F)cc2Cl)s1	-0.34%
Fc1ccc(-c2ccc(-c3nn4c(-c5ccco5)nnc4s3)o2)cc1	5.37%
Cc1cccn2c(=O)c3cc(C(=O)N4COCC4(C)C)n(C)c3nc12	6.3%
